This note sets out measurements from PubChem BioAssay AID2111 (National Center for Advancing Translational Sciences (NCATS), 2009).

Values joined by “and” are separate entries in the source; they are usually repeats but may differ in a detail not shown here. Identical values can stand only once. A number with no mark means an inactive call. Active and inactive are the calls of the source. Calls follow the shape of the dose curve; as a rule, active = well fitted curve in either direction with a large enough effect; inconclusive = small, poorly fitted or top-dose-only effect; inactive = no such curve, though single readings can be large or run the other way.

The experiment has as its target Lysosomal alpha-glucosidase (Homo sapiens) (UniProt P10253). The experiment is described as follows: Confirmation of Inhibitors and Activators of Human alpha-Glucosidase From Spleen Homogenate Using an Alternate Red Fluorescent Susbtrate. To be noted: resorufin-glucoside fluorescence; series mostly up to 62.8 µM; activity change, negative = inhibition: at the top concentration. An excerpt:
NIH Chemical Genomics Center [NCGC] NIH Molecular Libraries Probe Production centers Network [MLPCN] MLPCN Grant: 1R03MH084841-01 Assay Submitter (PI): Wei Zheng NCGC Assay Overview: Alpha-glucosidase is responsible for hydrolysis of terminal, non-reducing 1,4-linked alpha-D-glucose residues with release of alpha-D-glucose. It is a lysosomal hydrolase that is required for the degradation of a small percentage (1-3%) of cellular glycogen in human. Deficiency of this enzyme results in glycogen-storage disease type II (GSDII), also referred to as Pompe disease, an autosomal recessive disorder. Structurally normal glycogen is accumulated in lysosomes and cytoplasm in affected patients, primarily in muscle tissues. Excessive glycogen storage within lysosomes may interrupt normal functioning of other organelles and leads to cellular injury. In turn, this leads to enlargement and dysfunction of the entire organ involved (eg, cardiomyopathy and muscle weakness). It has reported that the improper folding and trafficking of alpha-glucosidase resultinged from the genetic mutations may account for a significant number of Pomrope patients. […] We optimized this alpha-glucosidase assay in 1536-well plate format for identifying the novel small molecule inhibitors with the structures other than the sugar analogs in order to develop the new pharmacological chaperones. In particular, this assay is directed towards discovering compounds active in a more natural setting, tissue homogenate, that may have been missed by screens of the purified enzyme under more stringent conditions. This assay attempted to confirm hits from the primary screening using an alternate fluor than the primary screen used.
NCGC Assay Protocol Summary: This is a fluorogenic enzyme assay with Resorufin-alpha-D-glucopyranoside as the substrate and human spleen homogenate containing alpha-glucosidase as the enzyme preparation. Upon hydrolysis of this fluorogenic substrate, the resulting product, resorufin (which excites at 573 nm and emits at 610 nm) can be detected by a fluorescence plate reader. Data were normalized to the controls for basal activity (without enzyme) and 100% activity (with enzyme). The AC50 values were determined from concentration-response data modeled with the standard Hill equation. Assay buffer: 50 mM citric acid (titrated with potassium phosphate to pH 5.0), 0.01% Tween-20 (pH 5.0 is an optimal condition for this enzyme assay) 1536-well assay protocol for the alpha-glucosidase from human spleen homogenate: (1) Add 2 ul/well spleen homogenate (1 ug) (2) Add 23 nL compounds in DMSO solution. The final titration was 0.5 nM to 58 uM. (3) Add 2 ul of substrate (1 mM final) (4) Incubate at 37 C for 40 min (5) Add 2 ul stop solution (1M NaOH and 1M Glycine mixture, pH 10) (6) Detect the assay plate in a ViewLux plate reader (PerkinElmer) with […]. Keywords: Alpha-glucosidase, Pompe Disease, pharmacological chaperone, chaperone therapy, high throughput screening, alpha-glucosidase inhibitor, MLSMR, MLSCN, NIH Roadmap, qHTS and NCGC
For `CCCN1CNc2c(c(=O)[nH]c(=S)n2CCc2cccc(OC)c2)C1`, the Potency was 10 µM (active).

Take `COc1ccc(N2CCN(S(=O)(=O)c3ccc4c(c3)CC(=O)N4)CC2)cc1`: the Potency was 6.68 µM [inhibitor] (active).

For `CC(=O)N1CCN(c2ccc(NS(=O)(=O)c3ccc4c(c3)CC(=O)N4)cc2)CC1`, the “activity change, negative = inhibition” value is -22.9% [at 130 µM].

As to `O=C1Cc2cc(S(=O)(=O)N3CCN(c4ccc(C(F)(F)F)cc4)CC3)ccc2N1`, the “activity change, negative = inhibition” value was -24.1% [at 130 µM].

Turning to `CC(=O)c1ccc(N2CCN(S(=O)(=O)c3ccc4c(c3)CC(=O)N4)CC2)cc1`, the Potency was 1.03 µM [inhibitor] (active) and 943 nM [inhibitor] (active) and 2.06 µM [inhibitor] (active).

Consider `CC(=O)c1ccc(N2CCN(S(=O)(=O)c3ccc4c(c3)OCC(=O)N4)CC2)cc1`, for which the “activity change, negative = inhibition” value was 3.49%.

Consider `CC(=O)c1ccc(N2CCN(S(=O)(=O)c3ccc4c(c3)C(=O)OC4)CC2)cc1`, for which the “activity change, negative = inhibition” value is 9.03%.

`CCCN1CNc2c(c(=O)[nH]c(=S)n2CCC)C1`: the “activity change, negative = inhibition” value was -4.56%.

In the case of `O=C1Cc2cc(S(=O)(=O)N3CCN(c4ccc(CO)cc4)CC3)ccc2N1`, the Potency is 13 µM [inhibitor] (active).

Consider `COc1ccc(CCn2c3c(c(=O)[nH]c2=S)CN(C)CN3)cc1OC`, for which the Potency is 31.6 µM (active).

For the compound `CCCN1CNc2c(c(=O)[nH]c(=S)n2CCc2ccc(C)cc2)C1`, the Potency is 14.1 µM (active).

On to `CCCN1CNc2c(c(=O)[nH]c(=S)n2CCc2ccc(OC)c(OC)c2)C1`, for which the Potency is 8.91 µM (active).

Turning to `COc1ccc(CCn2c3c(c(=O)[nH]c2=S)CN(C(C)C)CN3)cc1OC`, the Potency was 12.6 µM (active).

For `CCCN1CNc2c(c(=O)[nH]c(=S)n2CCc2cccc(C)c2)C1`, the Potency was 15.8 µM (active).

For `COc1ccc(C#Cc2c[nH]c(=O)c3cncnc23)cc1OC`, the “activity change, negative = inhibition” value is 5.09%.

As to `COc1ccc(C#Cc2cnc(Cl)c3cncnc23)cc1OC`, the “activity change, negative = inhibition” value is 7.5%.

`O=C1Cc2cc(S(=O)(=O)N3CCN(c4cccc(C(F)(F)F)c4)CC3)ccc2N1`: the Potency is 8.41 µM [inhibitor] (active).

Take `O=C1Cc2cc(S(=O)(=O)N3CCN(c4ccc([N+](=O)[O-])cc4)CC3)ccc2N1`: the Potency was 5.8 µM [inhibitor] (active).

Take `CCCN1CNc2c(c(=O)[nH]c(=S)n2CCc2ccccc2OC)C1`: the Potency was 14.1 µM (active).

Take `COc1ccc(CCn2c3c(c(=O)[nH]c2=S)CN(c2ccccc2)CN3)cc1OC`: the Potency is 25.1 µM (active).

Consider `CCCN1CNc2c(c(=O)[nH]c(=O)n2CCc2ccc(OC)c(OC)c2)C1`, for which the Potency was 15.8 µM (active).

For the compound `O=C1Cc2cc(S(=O)(=O)N3CCNCC3)ccc2N1`, the “activity change, negative = inhibition” value is -0.948%.

Take `COc1ccc(CCn2c(=S)[nH]c(=O)c3nccnc32)cc1OC`: the “activity change, negative = inhibition” value was 5.44%.

On to `O=c1[nH]cc(C#Cc2ccccc2)c2ncncc12`, for which the “activity change, negative = inhibition” value is -8.47%.

On to `Cc1ccc(N2CCN(S(=O)(=O)c3ccc4c(c3)CC(=O)N4)CC2)cc1`, for which the “activity change, negative = inhibition” value was -15.1% [at 130 µM].

Turning to `COC(=O)c1ccc(N2CCN(S(=O)(=O)c3ccc4c(c3)CC(=O)N4)CC2)cc1`, the Potency is 1.16 µM [inhibitor] (active).

On to `CC(=O)N1CCN(S(=O)(=O)c2ccc3c(c2)CC(=O)N3)CC1`, for which the Potency is 14.9 µM [inhibitor] (active).

In the case of `CCCN1CNc2c(c(=O)[nH]c(=S)n2CCc2ccsc2)C1`, the Potency is 28.2 µM (active).

Turning to `CCCN1CNc2c(c(=O)[nH]c(=S)n2CCc2ccc(OCC)c(OCC)c2)C1`, the Potency is 7.94 µM (active).

Turning to `COc1ccc(CCn2c(=S)[nH]c(=O)c3c(C)cc(C)nc32)cc1OC`, the “activity change, negative = inhibition” value was 5.96%.

Consider `CC(=O)c1ccc(N2CCN(S(=O)(=O)c3ccc4c(c3)CCC(=O)N4)CC2)cc1`, for which the “activity change, negative = inhibition” value was 9.43%.

For `CCCN1CNc2c(c(=O)[nH]c(=S)n2CCc2cc(OC)ccc2OC)C1`, the Potency was 12.6 µM (active).

Take `CCCN1CNc2c(c(=O)[nH]c(=S)n2Cc2ccc(OC)c(OC)c2)C1`: the Potency is 5.01 µM (active).

`CCCN1CNc2c(c(=O)[nH]c(=S)n2CCC(C)C)C1`: the “activity change, negative = inhibition” value was -2.72%.

Take `CCCN1CNc2c(c(=O)[nH]c(=S)n2CCc2ccccc2C)C1`: the Potency is 12.6 µM (active).

On to `O=C1Cc2cc(S(=O)(=O)N3CCN(c4ccc(F)cc4)CC3)ccc2N1`, for which the Potency was 59.5 µM [inhibitor] (active).

As to `CCCCN1C[C@H](O)[C@@H](O)[C@H](O)[C@H]1CO`, the “activity change, negative = inhibition” value is -94.3%.

Take `O=Cc1ccc(N2CCN(S(=O)(=O)c3ccc4c(c3)CC(=O)N4)CC2)cc1`: the Potency was 5.17 µM [inhibitor] (active).

`CC(=O)c1ccc(N2CCN(S(=O)(=O)c3ccc4c(c3)CC(C)N4C(C)=O)CC2)cc1` (stereo not given): the “activity change, negative = inhibition” value is 11.1%.

Take `CC(=O)c1ccc(N2CCN(S(=O)(=O)c3ccc4c(c3)n(C)c(=O)n4C)CC2)cc1`: the “activity change, negative = inhibition” value was 0.436%.
